From PubChem BioAssay AID1159580 (chemical genetic matrix, 2015)
Where “and” joins values, the source holds several entries; their conditions need not be identical. Identical values can stand only once. In all, about 5,500 compounds went through this assay and about 2,000 (36%) were called active. About 18% were inconclusive and are not listed. Cut-off read from the data, not from the text of the source: active = normalized growth mostly below about 0.91 (no sharp cut-off); inconclusive = no clear call, values can overlap the other calls; inactive = mostly above about 0.92. This is one part of the list.

Experiment: chemical genetic growth profiling, strain panel (AID 1159580);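 note: tested at 20 µM; growth read once vehicle control cultures reached saturation at 30 °C; 1 = growth at the plate median or of vehicle wells; lower values mean less growth of the strain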
Details: S. cerevisiae deletion strains, growth OD

Measured: normalized growth

Cc1cc(OC(=O)c2c(C)cc(O)cc2O)cc(O)c1C(=O)O
inactive: locus YAL021C, strain ccr4, hits give low values 1.02 | locus YAL026C, strain drs2, hits give low values 0.991 | locus YAL030W, strain snc1, hits give low values 0.995 | locus YBL061C, strain skt5, hits give low values 0.973 | locus YBR009C, strain hhf1, hits give low values 0.991 | locus YBR021W, strain FUR4, hits give low values 1.01 | locus YBR023C, strain chs3, hits give low values 0.978 | locus YBR171W, strain sec66, hits give low values 0.988 | locus YBR229C, strain ROT2, hits give low values 1.01 | locus YBR231C, strain swc5, hits give low values 0.992 | locus YBR279W, strain paf1, hits give low values 0.997 | locus YCL011C, strain gbp2, hits give low values 0.991 | locus YCL016C, strain dcc1, hits give low values 0.992 | locus YCL029C, strain bik1, hits give low values 1 | locus YCL061C, strain MRC1, hits give low values 0.989 | locus YCL069W, strain vba3, hits give low values 0.998 | locus YCR088W, strain abp1, hits give low values 0.997 | locus YDL005C, strain med2, hits give low values 0.983 | locus YDL035C, strain GPR1, hits give low values 1 | locus YDL040C, strain nat1, hits give low values 0.98 | locus YDL074C, strain BRE1, hits give low values 0.999 | locus YDL101C, strain DUN1, hits give low values 1.01 | locus YDL134C, strain PPH21, hits give low values 0.99 | locus YDL185W, strain tfp1, hits give low values 1 | locus YDL192W, strain arf1, hits give low values 0.979 | locus YDR001C, strain nth1, hits give low values 1 | locus YDR069C, strain doa4, hits give low values 0.966 | locus YDR101C, strain arx1, hits give low values 0.977 | locus YDR137W, strain rgp1, hits give low values 0.985 | locus YDR159W, strain sac3, hits give low values 0.987 | locus YDR162C, strain NBP2, hits give low values 1.01 | locus YDR195W, strain ref2 0.962 | locus YDR297W, strain sur2, hits give low values 0.99 | locus YDR318W, strain mcm21, hits give low values 0.981 | locus YDR334W, strain swr1, hits give low values 0.987 | locus YDR335W, strain msn5, hits give low values 1.01 | locus YDR388W, hits give low values 1.02 | locus YDR392W, strain spt3, hits give low values 0.991 | locus YDR502C, strain sam2, hits give low values 0.979 | locus YEL003W, strain gim4, hits give low values 0.972 | locus YEL037C, strain rad23, hits give low values 1 | locus YEL061C, strain CIN8 (second series), hits give low values 0.993 | locus YEL061C, strain CIN8, hits give low values 1.01 | locus YER015W, strain faa2, hits give low values 0.986 | locus YER016W, strain bim1, hits give low values 0.993 | locus YER110C, hits give low values 1.01 | locus YER111C, strain swi4, hits give low values 0.974 | locus YER155C, strain BEM2 (second series), hits give low values 0.966 | locus YER155C, strain BEM2, hits give low values 1.02 | locus YER167W, strain BCK2, hits give low values 1.01 | locus YFR010W, strain ubp6, hits give low values 0.968 | locus YGL078C, strain dbp3, hits give low values 0.967 | locus YGL086W, strain mad1, hits give low values 0.972 | locus YGL167C, strain pmr1, hits give low values 0.972 | locus YGL173C, strain kem1, hits give low values 0.981 | locus YGL227W, strain vid30, hits give low values 0.996 | locus YGL240W, strain doc1, hits give low values 0.957 | locus YGL248W, strain PDE1, hits give low values 1 | locus YGL253W, strain hxk2, hits give low values 0.99 | locus YGR135W, strain pre9, hits give low values 0.973 | locus YGR252W, strain gcn5, hits give low values 0.935 | locus YHR013C, strain ard1, hits give low values 0.966 | locus YHR027C, strain rpn1, hits give low values 1.01 | locus YHR030C, strain SLT2, hits give low values 0.976 | locus YHR079C, strain IRE1 (second series), hits give low values 1 | locus YHR079C, strain IRE1, hits give low values 0.968 | locus YHR094C, strain hxt1, hits give low values 1.02 | locus YHR129C, strain ARP1, hits give low values 0.997 | locus YHR142W, strain chs7, hits give low values 1 | locus YHR200W, strain rpn10, hits give low values 0.985 | locus YIL066C, strain RNR3, hits give low values 1.01 | locus YIL073C, strain SPO22, hits give low values 1.01 | locus YIL125W, strain kgd1, hits give low values 0.995 | locus YIR030C, strain dcg1, hits give low values 1 | locus YJL092W, strain hpr5, hits give low values 0.989 | locus YJL095W, strain BCK1 (second series), hits give low values 0.986 | locus YJL095W, strain BCK1, hits give low values 0.991 and 0.996 | locus YJL115W, strain asf1, hits give low values 0.987 | locus YJL129C, strain trk1, hits give low values 0.983 | locus YJL134W, strain LCB3, hits give low values 1.02 | locus YJL154C, strain vps35, hits give low values 0.993 | locus YJL164C, strain tpk1, hits give low values 1.02 | locus YJL166W, strain qcr8, hits give low values 0.987 | locus YJL168C, strain set2, hits give low values 1 | locus YJL187C, strain SWE1 (second series), hits give low values 0.993 | locus YJL187C, strain SWE1, hits give low values 1 | locus YJR043C, strain POL32, hits give low values 1 | locus YJR066W, strain TOR1, hits give low values 0.894 | locus YJR075W, strain HOC1, hits give low values 1.01 | locus YKL009W, strain mrt4, hits give low values 0.991 | locus YKL068W, hits give low values 1.02 | locus YKL085W, strain MDH1 (second series), hits give low values 1 | locus YKL085W, strain MDH1, hits give low values 1 | locus YKL160W, strain elf1, hits give low values 1.02 | locus YKL190W, strain CNB1, hits give low values 1.01 | locus YKR001C, strain vps1, hits give low values 0.98 | locus YKR026C, strain gcn3, hits give low values 0.983 | locus YKR091W, strain srl3, hits give low values 0.992 | locus YLL001W, strain dnm1, hits give low values 1.01 | locus YLL026W, hits give low values 0.991 | locus YLL041C, strain sdh2, hits give low values 0.972 | locus YLR027C, strain aat2, hits give low values 0.99 | locus YLR039C, strain RIC1, hits give low values 0.914 | locus YLR058C, strain SHM2, hits give low values 0.992 | locus YLR102C, strain apc9, hits give low values 1.01 | locus YLR113W, strain HOG1, hits give low values 1.01 | locus YLR221C, strain rsa3, hits give low values 0.979 | locus YLR258W, strain gsy2, hits give low values 0.992 | locus YLR262C, strain YPT6 (second series), hits give low values 1.01 | locus YLR262C, strain YPT6, hits give low values 0.989 | locus YLR268W, strain sec22, hits give low values 0.983 | locus YLR320W, strain mms22, hits give low values 0.975 | locus YLR330W, strain CHS5, hits give low values 1.01 | locus YLR342W, strain FKS1 (second series), hits give low values 1.01 | locus YLR342W, strain FKS1, hits give low values 0.991 | locus YLR357W, strain rsc2, hits give low values 0.984 | locus YLR370C, strain arc18, hits give low values 0.978 | locus YLR371W, strain rom2, hits give low values 1 | locus YLR384C, strain iki3, hits give low values 0.963 | locus YLR418C, strain cdc73, hits give low values 0.951 | locus YML016C, strain PPZ1, hits give low values 1.01 | locus YML032C, strain rad52, hits give low values 0.979 | locus YML120C, strain ndi1, hits give low values 0.994 | locus YML124C, strain tub3, hits give low values 1 | locus YMR058W, strain fet3, hits give low values 0.99 | locus YMR078C, strain ctf18, hits give low values 1 | locus YMR125W, strain sto1, hits give low values 0.992 | locus YMR129W, hits give low values 0.996 | locus YMR205C, strain PFK2, hits give low values 1.03 | locus YMR223W, strain ubp8, hits give low values 0.975 | locus YMR231W, strain pep5, hits give low values 0.955 | locus YMR307W, strain GAS1, hits give low values 0.988 | locus YNL067W, strain RPL9B, hits give low values 1 | locus YNL071W, strain lat1, hits give low values 1.02 | locus YNL153C, strain GIM3, hits give low values 0.985 | locus YNL183C, strain NPR1, hits give low values 0.933 | locus YNL209W, strain ssb2, hits give low values 0.996 | locus YNL233W, strain BNI4, hits give low values 0.989 | locus YNL248C, strain rpa49, hits give low values 0.992 | locus YNL250W, strain rad50, hits give low values 1.03 | locus YNL271C, strain bni1, hits give low values 1.01 | locus YNL298W, strain CLA4, hits give low values 0.986 | locus YNL307C, strain MCK1, hits give low values 1 | locus YNL322C, strain KRE1 (second series), hits give low values 0.974 | locus YNL322C, strain KRE1, hits give low values 0.986 | locus YNR049C, strain mso1, hits give low values 0.975 | locus YNR052C, strain pop2, hits give low values 0.978 | locus YOL006C, strain TOP1, hits give low values 1.08 | locus YOL012C, strain htz1 1.01 | locus YOL147C, strain pex11, hits give low values 1.01 | locus YOR001W, strain rrp6, hits give low values 0.96 | locus YOR061W, strain CKA2, hits give low values 1.01 | locus YOR069W, strain VPS5, hits give low values 1.01 | locus YOR070C, strain gyp1, hits give low values 1 | locus YOR080W, strain dia2, hits give low values 0.975 | locus YOR083W, strain WHI5, hits give low values 1.03 | locus YOR106W, strain vam3, hits give low values 1.03 | locus YOR136W, strain idh2, hits give low values 1.01 | locus YOR144C, strain elg1, hits give low values 1.01 | locus YOR184W, strain ser1, hits give low values 0.973 | locus YOR231W, strain MKK1, hits give low values 0.974 | locus YOR265W, strain rbl2, hits give low values 0.991 | locus YOR270C, strain vph1, hits give low values 0.99 | locus YOR290C, strain snf2, hits give low values 0.969 | locus YOR316C, strain cot1, hits give low values 1.01 | locus YPL051W, strain arl3, hits give low values 0.993 | locus YPL078C, strain atp4, hits give low values 1.03 | locus YPL106C, strain sse1, hits give low values 0.99 | locus YPL240C, strain hsp82, hits give low values 0.974 | locus YPL241C, strain CIN2, hits give low values 1.02 | locus YPL256C, strain CLN2, hits give low values 1.01 | locus YPR119W, strain clb2, hits give low values 1.01 | locus YPR141C, strain kar3, hits give low values 1.02 | locus YPR163C, strain tif3, hits give low values 0.983 | locus YPR167C, strain met16, hits give low values 0.976 | strain wtn01, hits give low values 0.978
